Compounds without any hit were thinned out: in the full panel of roughly 83,000, 20% have a hit.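 A percent growth of 40 corresponds to 60% growth inhibition; 0 means no net growth; -100 means all cells died. Active threshold: below 10.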 Calls of active or inactive are those of the source.

The text below walks through data of PubChem BioAssay (NCI).

The test has as its system MDA-MB-468 breast. Description: NCI-60 one-dose screen, 48 h (100 = growth as untreated, 0 = no growth, -100 = all killed). To be noted: 10 µM unless noted.
`CCO/C=N/C1=C(C#N)C(c2ccc(OC)cc2)c2sc3c(F)cccc3c2O1` (centres undefined): the growth is 17.7% (inactive). `COc1ccc(-c2cc(-c3ccc(Cl)cc3)nc(SCCCC(=O)NO)n2)cc1`: the growth is -56.2% (active). The same measure for `COc1ccc(/C=C/C(=O)c2cc(OC)c(OC)c(OC)c2)cc1OCc1cn(Cc2ccc(F)cc2)nn1`: 25.2% (inactive). As for `CS(=O)(=O)c1nccc(-c2c(-c3ccc(OCCc4ccccc4)cc3)nc3sccn23)n1`, the growth was -81.5% (active).
